# Measured values as given in PubChem BioAssay (NCI).
# Compounds without any hit were thinned out: in the full panel of roughly 83,000, 20% have a hit.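 Plates (96-well) were seeded with cells, treated with compound at one concentration, and incubated for 48 hours before percent growth was determined.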 Unmarked numbers belong to inactive results. Calls of active or inactive are those of the source. The calls were made as follows: active = growth percent below 10; inactive = the rest.
# Legend:
# Test in all cases: NCI-60 one-dose screen, 48 h (100 = growth as untreated, 0 = no growth, -100 = all killed)
# SR leukemia = details: 10 µM unless noted
# RPMI-8226 leukemia = details: 10 µM unless noted
# OVCAR-8 ovarian = details: 10 µM unless noted
# OVCAR-5 ovarian = details: 10 µM unless noted
# OVCAR-4 ovarian = details: 10 µM unless noted
# SK-OV-3 ovarian = details: 10 µM unless noted
# IGROV1 ovarian = details: 10 µM unless noted
# OVCAR-3 ovarian = details: 10 µM unless noted
# NCI/ADR-RES ovarian = details: 10 µM unless noted
# T-47D breast = details: 10 µM unless noted
# BT-549 breast = details: 10 µM unless noted
# MDA-MB-435 melanoma = details: 10 µM unless noted
# SW-620 colon = details: 10 µM unless noted
# MCF7 breast = details: 10 µM unless noted
# HCT-116 colon = details: 10 µM unless noted
# HCC-2998 colon = details: 10 µM
# KM12 colon = details: 10 µM unless noted
SMILES,growth (SR leukemia),growth (RPMI-8226 leukemia),growth (OVCAR-8 ovarian),growth (OVCAR-5 ovarian),growth (OVCAR-4 ovarian),growth (SK-OV-3 ovarian),growth (IGROV1 ovarian),growth (OVCAR-3 ovarian),growth (NCI/ADR-RES ovarian),growth (T-47D breast),growth (BT-549 breast),growth (MDA-MB-435 melanoma),growth (SW-620 colon),growth (MCF7 breast),growth (HCT-116 colon),growth (HCC-2998 colon),growth (KM12 colon)
N#CCNC(=O)c1ccc(-c2ccnc(Nc3ccc(N4CCOCC4)cc3)n2)cc1,6.43% (active),27.3%,24.1%,29%,65.8%,28.7%,10.7%,31.9%,62.7%,63.5%,10.8%,42.5%,24%,15.6%,-4.58% (active),30.8%,16.9%
C=CCN1C(=O)c2cccc3c(-c4ccc5c(c4)ncn5C4CCCCC4)ccc(c23)C1=O,39.8%,29.5%,49.5%,75.3%,32.3%,73.4%,67.1%,62.4%,39.6%,11.2%,17%,39.4%,86.3%,37.6%,32%,75.2%,49.4%
CCc1cc2c(c3ccc(C(=O)CBr)cc13)CCCC2,91.7%,113%,105%,91.1%,110%,103%,99.1%,102%,93.5%,71.2%,80.3%,107%,111%,93.1%,102%,103%,103%
O=C(Cc1ccc(/C=C/C(=O)c2ncc[nH]2)cc1)Nc1ccc(S(F)(F)(F)(F)F)cc1,4.88% (active),-17.6% (active),88.2%,86.8%,93.2%,101%,52.8%,80.3%,97.2%,57.6%,64.3%,56.1%,10.4%,12.4%,-73.6% (active),78.9%,8.06% (active)
COCc1c(-c2ccc(NC(=O)Nc3cc(C(F)(F)F)ccc3F)c(F)c2)c2c(N)ncnn2c1CN1CCOCC1,-9.37% (active),-33.1% (active),-28.6% (active),-18.3% (active),-6.98% (active),-34.8% (active),-21.6% (active),6.05% (active),-21.4% (active),-27% (active),-39.5% (active),-68.8% (active),-0.244% (active),-22.9% (active),-1.82% (active),-52.1% (active),-37.2% (active)
CCn1cc(-c2ccnc3[nH]c(-c4cccc(CN(C)C)c4)cc23)c(-c2ccc(NC(=O)N(C)C)cc2)n1,-15.8% (active),3% (active),24.9%,24.5%,41.1%,-0.688% (active),26.3%,48.1%,72.4%,58%,14.1%,51.3%,2.66% (active),16.1%,8.47% (active),60%,11.1%
Cc1cc(Oc2ccccc2)ccc1Nc1ncnc2ccc(-c3cnc(Cl)c(NS(C)(=O)=O)c3)cc12,14.2%,7.65% (active),40.4%,10.8%,40.1%,-26.3% (active),-23.5% (active),11.7%,54.6%,-22.4% (active),-0.502% (active),17.9%,38.8%,9.35% (active),22.9%,25.7%,34.5%
Cc1cc(Nc2cc(N3CCN(C)CC3)nc(/C=C/c3ccccc3)n2)n[nH]1,-13.6% (active),28.3%,36.1%,13.2%,41%,3.69% (active),-30.7% (active),43.8%,15.7%,-24.7% (active),8.9% (active),6.58% (active),0.289% (active),0.852% (active),0.937% (active),-61.5% (active),-16.9% (active)
CCc1cnn2c(NCc3ccc[n+]([O-])c3)cc(N3CCCC[C@H]3CCO)nc12,-17.3% (active),-16.2% (active),-6.3% (active),4.89% (active),-9.21% (active),-17.8% (active),5.6% (active),12.3%,-0.875% (active),-16.9% (active),-15.7% (active),-35.4% (active),-4.01% (active),1.85% (active),1.22% (active),-37.3% (active),1.55% (active)
Cc1cn(-c2cc(NC(=O)c3ccc(C)c(Nc4nccc(-c5cnccn5)n4)c3)cc(C(F)(F)F)c2)cn1,21.5%,54%,47.1%,79%,99.7%,59.4%,85.1%,103%,63.8%,66.7%,98.8%,23.2%,75.5%,69%,42.6%,–,46.4%
Cn1c(=O)c(F)c(Nc2ccc(I)cc2F)c2c(=O)n(C[C@@H](O)CO)cnc21,52.4%,61.2%,43.9%,6.95% (active),55.8%,44.8%,10.5%,86.9%,60.6%,63.7%,60.6%,44.3%,21.6%,83.8%,9.17% (active),-37.7% (active),19.9%
O=c1[nH]c([C@@H]2CCCN2)nc2c1oc1ccc(Cl)cc12,34.1%,86.6%,72.9%,49.8%,84.5%,24%,81.3%,65%,82.9%,56.4%,58.5%,73.3%,22.7%,49.2%,33.6%,–,31.6%
CCCCN1CCCC[C@@H]1C(=O)N[C@H](C(=O)N(C)[C@H](CCc1nc(C(=O)N[C@@H](Cc2ccccc2)C[C@H](C)C(=O)OC)cs1)C(C)C)C(C)C,7.34% (active),7.01% (active),82.6%,95.1%,61.3%,75.4%,50.3%,65.2%,65.4%,45.3%,52.3%,-6.94% (active),85.3%,35.6%,41.5%,67.6%,47.7%
FC(F)c1nc2ccccc2n1-c1nc(N2CCOCC2)nc(N2CCOCC2)n1,1.58% (active),8.02% (active),-8.56% (active),1.3% (active),-17.1% (active),-46% (active),-37% (active),-0.63% (active),-12.9% (active),-36.1% (active),-8.49% (active),-8.55% (active),13.4%,1.28% (active),14%,–,3.42% (active)
COc1cc2ncnc(Nc3cccc(Cl)c3F)c2cc1OC(=O)N1CCN(C)C[C@H]1C,62.6%,76.4%,64.2%,46.5%,103%,-6.41% (active),16.4%,69.5%,64.3%,28.5%,93.8%,94.3%,94.2%,63.2%,87.5%,–,87.8%
CN1CC[C@@H](c2c(O)cc(O)c3c(=O)cc(-c4ccccc4Cl)oc23)[C@@H]1CO,1.89% (active),3.13% (active),6.68% (active),7.25% (active),-2.68% (active),5.82% (active),6.42% (active),14%,-3.1% (active),-8.71% (active),-4.92% (active),-67.9% (active),4.02% (active),4.7% (active),3.53% (active),-25.8% (active),3.84% (active)
N#Cc1c(NC(=O)c2cccs2)[n+]([O-])c2ccc(F)cc2[n+]1[O-],77%,93.2%,95.6%,108%,85.7%,82.6%,68.9%,98.3%,111%,76.9%,99.6%,105%,74%,86.5%,104%,–,92.2%
COc1cccc(Nc2ncnn3ccc(CN4CC[C@@H](N)[C@H](O)C4)c23)c1,20.1%,65.7%,27.5%,25.5%,61%,-41.4% (active),-19% (active),44.1%,19.4%,-1.78% (active),48.3%,75.6%,88.4%,58.8%,21.9%,77.1%,14.1%
